Over roughly 81,000 sequences, “one-hybrid fitness for binding parS DNA” has its median near -0.17; the highest 2% begin near 0.51. The sample as a whole holds a higher share of the highest values than the screen did.
B1: Caulobacter ParB omega fusion; a variant is named by its letters at X, in order, B8GW30 (parent)
chain: MESVVVGEPGMSEGRRGLGRGLSALLGEVDAAPAQAPGEQLGGSREAPIEILQRNPDQPRRTFREEDLEDLSNSIREKGVLQPILVRPSPDTAGEYQIVAGERAWRAAQRAGLKTVPIMVRELDDLAVLEIGIIENVQRADLNVLEEALSYKVLMEKFERTQENIAQTIGKSXSHVANXMRLLXLPDEVQSYLVSGELTAXHARAIAAAADPVALAKQIIEGGLSVRETEALARKAPNLSAGKSKGGRPPRVKDTDTQALESDLSSVLGLDVSIDHRGSTGTLTITYATLEQLDDLCNRLTRGI

Variants of: B1
Test: one-hybrid fitness for binding parS DNA (scaled: cognate 1, non-cognate 0); higher = stronger binding
Conditions: with parS DNA site
Summary of the method: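 The reporter was HIS3, with the binding site 19 bp from the promoter, in E. coli USO used for bacterial one-hybrid selection of Caulobacter ParB libraries with four specificity codons randomised. Growth was on M9 lacking histidine, with 0.1 mM IPTG and 5 mM 3-AT, for 48 hours at 37°C. Illumina sequencing covered plasmids before and after selection; three replicate libraries were pooled and variants with under 10 reads dropped. A fitness score is the log change in variant-to-wild-type read ratio, rescaled to the cognate and non-cognate references.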
In the case of QIKS, the “one-hybrid fitness for binding parS DNA” value is reported as no more than 0.2. With REWT the “one-hybrid fitness for binding parS DNA” value was no more than 0.2. In the case of RGWT, the “one-hybrid fitness for binding parS DNA” value is reported as 0.388. For RPWT, the “one-hybrid fitness for binding parS DNA” value was no more than 0.2. With RDWT the “one-hybrid fitness for binding parS DNA” value was no more than 0.2. For RMWH, the “one-hybrid fitness for binding parS DNA” value was 0.231. With RMWT the “one-hybrid fitness for binding parS DNA” value was 0.904. For RMWN, the “one-hybrid fitness for binding parS DNA” value was 0.43. With RCWT the “one-hybrid fitness for binding parS DNA” value was 0.908. RSWT was tested, and the “one-hybrid fitness for binding parS DNA” value was 0.756. TNVG was tested, and the “one-hybrid fitness for binding parS DNA” value was no more than 0.2. AFWR was tested, and the “one-hybrid fitness for binding parS DNA” value was no more than 0.2. For TISC, the “one-hybrid fitness for binding parS DNA” value was no more than 0.2. With RCEF the “one-hybrid fitness for binding parS DNA” value was no more than 0.2. For RPFS, the “one-hybrid fitness for binding parS DNA” value was no more than 0.2. With RSFS the “one-hybrid fitness for binding parS DNA” value was 1.01. RSFD was tested, and the “one-hybrid fitness for binding parS DNA” value was no more than 0.2. RSFP was tested, and the “one-hybrid fitness for binding parS DNA” value was no more than 0.2. For RCFD, the “one-hybrid fitness for binding parS DNA” value was no more than 0.2. In the case of RCFS, the “one-hybrid fitness for binding parS DNA” value is reported as 1.03. In the case of QAPG, the “one-hybrid fitness for binding parS DNA” value is reported as no more than 0.2. YKDR was tested, and the “one-hybrid fitness for binding parS DNA” value was no more than 0.2. In the case of IDIG, the “one-hybrid fitness for binding parS DNA” value is reported as no more than 0.2. With RRSG the “one-hybrid fitness for binding parS DNA” value was 0.711. In the case of RRCG, the “one-hybrid fitness for binding parS DNA” value is reported as 0.758. RRYG was tested, and the “one-hybrid fitness for binding parS DNA” value was 0.769. With RRCN the “one-hybrid fitness for binding parS DNA” value was 0.452. For RRSY, the “one-hybrid fitness for binding parS DNA” value was 0.46. RRGG was tested, and the “one-hybrid fitness for binding parS DNA” value was 0.698. RRYK was tested, and the “one-hybrid fitness for binding parS DNA” value was no more than 0.2. RRGY was tested, and the “one-hybrid fitness for binding parS DNA” value was 0.361. With DRSG the “one-hybrid fitness for binding parS DNA” value was no more than 0.2. RRYR was tested, and the “one-hybrid fitness for binding parS DNA” value was no more than 0.2. In the case of RRGF, the “one-hybrid fitness for binding parS DNA” value is reported as no more than 0.2. In the case of RRCR, the “one-hybrid fitness for binding parS DNA” value is reported as no more than 0.2. In the case of QRNI, the “one-hybrid fitness for binding parS DNA” value is reported as no more than 0.2. For RLLW, the “one-hybrid fitness for binding parS DNA” value was 0.241. FRGV was tested, and the “one-hybrid fitness for binding parS DNA” value was no more than 0.2. For TALQ, the “one-hybrid fitness for binding parS DNA” value was no more than 0.2. With TKKR the “one-hybrid fitness for binding parS DNA” value was no more than 0.2. With PENA the “one-hybrid fitness for binding parS DNA” value was no more than 0.2. With HIPD the “one-hybrid fitness for binding parS DNA” value was no more than 0.2. In the case of EYSL, the “one-hybrid fitness for binding parS DNA” value is reported as no more than 0.2. In the case of NRRG, the “one-hybrid fitness for binding parS DNA” value is reported as no more than 0.2. NRNG was tested, and the “one-hybrid fitness for binding parS DNA” value was no more than 0.2. With RRQG the “one-hybrid fitness for binding parS DNA” value was 0.727. With RRQQ the “one-hybrid fitness for binding parS DNA” value was no more than 0.2. With DRRG the “one-hybrid fitness for binding parS DNA” value was no more than 0.2. RRDG was tested, and the “one-hybrid fitness for binding parS DNA” value was 0.888. For RRNG, the “one-hybrid fitness for binding parS DNA” value was 0.704. With RRNE the “one-hybrid fitness for binding parS DNA” value was no more than 0.2. With RRRG the “one-hybrid fitness for binding parS DNA” value was 0.706. With RRQY the “one-hybrid fitness for binding parS DNA” value was 0.441. For DRDG, the “one-hybrid fitness for binding parS DNA” value was no more than 0.2. With YVYG the “one-hybrid fitness for binding parS DNA” value was no more than 0.2. With RGYW the “one-hybrid fitness for binding parS DNA” value was no more than 0.2. For HTNV, the “one-hybrid fitness for binding parS DNA” value was no more than 0.2. TDNV was tested, and the “one-hybrid fitness for binding parS DNA” value was no more than 0.2. ASRA was tested, and the “one-hybrid fitness for binding parS DNA” value was no more than 0.2. For KASS, the “one-hybrid fitness for binding parS DNA” value was no more than 0.2. In the case of EPDT, the “one-hybrid fitness for binding parS DNA” value is reported as no more than 0.2. With GAHV the “one-hybrid fitness for binding parS DNA” value was no more than 0.2. SLDA was tested, and the “one-hybrid fitness for binding parS DNA” value was no more than 0.2. With LSDS the “one-hybrid fitness for binding parS DNA” value was no more than 0.2. IIGF was tested, and the “one-hybrid fitness for binding parS DNA” value was no more than 0.2. For RRHM, the “one-hybrid fitness for binding parS DNA” value was 0.424. In the case of RRLG, the “one-hybrid fitness for binding parS DNA” value is reported as 0.794. RRHY was tested, and the “one-hybrid fitness for binding parS DNA” value was 0.446. With RRHG the “one-hybrid fitness for binding parS DNA” value was 0.72. RRLR was tested, and the “one-hybrid fitness for binding parS DNA” value was no more than 0.2. For RRLK, the “one-hybrid fitness for binding parS DNA” value was no more than 0.2. In the case of PSWH, the “one-hybrid fitness for binding parS DNA” value is reported as no more than 0.2. With LPFA the “one-hybrid fitness for binding parS DNA” value was 0.253. For KMLG, the “one-hybrid fitness for binding parS DNA” value was no more than 0.2. For FRSR, the “one-hybrid fitness for binding parS DNA” value was no more than 0.2. In the case of LSWR, the “one-hybrid fitness for binding parS DNA” value is reported as no more than 0.2. With TGKS the “one-hybrid fitness for binding parS DNA” value was no more than 0.2. With LTAC the “one-hybrid fitness for binding parS DNA” value was no more than 0.2. RKNM was tested, and the “one-hybrid fitness for binding parS DNA” value was 0.234. For RKST, the “one-hybrid fitness for binding parS DNA” value was 0.749. For RKCK, the “one-hybrid fitness for binding parS DNA” value was no more than 0.2. For RKWP, the “one-hybrid fitness for binding parS DNA” value was no more than 0.2. In the case of RKCY, the “one-hybrid fitness for binding parS DNA” value is reported as 0.369. With RKCT the “one-hybrid fitness for binding parS DNA” value was 0.803. In the case of RKSF, the “one-hybrid fitness for binding parS DNA” value is reported as no more than 0.2. With RKNK the “one-hybrid fitness for binding parS DNA” value was no more than 0.2. In the case of RKSQ, the “one-hybrid fitness for binding parS DNA” value is reported as no more than 0.2. RKNT was tested, and the “one-hybrid fitness for binding parS DNA” value was 0.723. With RKWH the “one-hybrid fitness for binding parS DNA” value was no more than 0.2. For RKWT, the “one-hybrid fitness for binding parS DNA” value was 0.759.
